Hits are enriched below; roughly 27% of the tested compounds scored in any of these assays.
CYP2C19 activ: human CYP2C19 activators, primary screen, biochemical, luminescence; activation factor at 5 µM; AID 1025, 2008; recombinant CYP2C19, luciferin-H EGE luminescence; active compounds read high; 0 = fully inhibited enzyme, 1 = untreated enzyme; 96,000 tested, under 10 active;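 active means activation factor of at least 2 at 5 µM in the primary screen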;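 further: 0 = wells with 2.5 mM tranylcypromine and 1 = vehicle-only wells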
CYP2C19 inhib: blockers of cytochrome P450 2C19 activity – biochemical, luminescence, ADME assay, primary screen. CYP2C19 Supersomes, luciferin-H EGE luminescence, 30 min. AID 778, 2007. P33261. actives 21% (n = 96,000). inhibition, % at 5 µM;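 active means CYP2C19 inhibition above a set limit at 5 µM in the primary screen, cut at about 50% in these data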;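 further: plate controls were negative control wells for no effect and 2.5 mM tranylcypromine positive control for full effect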
CYP2C9 activ: human CYP2C9 activators, primary screen, biochemical, luminescence | Cytochrome P450 2C9 (Homo sapiens), P11712 | recombinant CYP2C9, luciferin-H conversion; active compounds read high; factor 1 = untreated enzyme, 0 = blocked | activation factor at 5 µM | actives 1.4% (n = 96,000) | AID 1024, 2008;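 active means activation factor of 2 or more for CYP2C9 at a 5 µM dose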;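 further: 0 = sulfaphenazole-blocked wells and 1 = vehicle-only wells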
Target sequence (P11712 whole entry, looked up): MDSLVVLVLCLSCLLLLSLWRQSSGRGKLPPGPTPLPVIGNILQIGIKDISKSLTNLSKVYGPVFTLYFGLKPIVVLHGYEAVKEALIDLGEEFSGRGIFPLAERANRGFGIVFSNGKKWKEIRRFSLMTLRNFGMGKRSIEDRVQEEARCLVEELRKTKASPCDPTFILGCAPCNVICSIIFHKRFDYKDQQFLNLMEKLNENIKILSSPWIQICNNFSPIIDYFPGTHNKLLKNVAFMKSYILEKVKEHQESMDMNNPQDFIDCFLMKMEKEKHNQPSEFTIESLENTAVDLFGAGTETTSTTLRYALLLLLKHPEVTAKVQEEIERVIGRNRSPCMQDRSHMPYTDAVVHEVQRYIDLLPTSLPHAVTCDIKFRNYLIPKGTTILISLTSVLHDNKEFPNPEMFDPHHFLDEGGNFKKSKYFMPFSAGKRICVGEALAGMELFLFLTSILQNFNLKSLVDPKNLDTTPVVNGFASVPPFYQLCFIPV
PTK2B oligo ant: antagonists of Pyk2 self-association, primary screen, Q293 cells, FERM NanoBiT luminescence, HTS; Protein-tyrosine kinase 2-beta (Homo sapiens), Q14289; active compounds read low; z-score (the deposit names both 25 µM and 10 µM); actives 0.83% (n = 99,000); AID 1347419, 2020;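 active means Z-score of -3 or lower, scaled per plate to the spread of control and sample wells; inactive means z-score above -3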;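 further: negative z-score means lost luminescence so less FERM oligomerization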
CYP2C9 inh: blockers of cytochrome P450 2C9 activity – biochemical, luminescence, ADME assay, primary screen. inhibition, % at 5 µM. actives 20% (n = 96,000). AID 777, 2007. CYP2C9 Supersomes, luciferin-H conversion;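 active means blocking of liver enzyme CYP2C9 beyond about 50% at 5 µM, limit read from the data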
Cav32 inh: Cav3.2 calcium influx blockers – cell-based, Fluo-4 calcium fluorescence, FDSS, MLSMR library, primary screen | Voltage-dependent T-type calcium channel subunit alpha-1H (Homo sapiens), O95180 | Cav3.2-expressing cells; active compounds read low | B-score at 10 µM | actives 4% (n = 100,000) | AID 449739, 2010;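 active means single-dose well whose peak fluorescence ratio is a statistical outlier from its plate by either plate-standardised score or position-corrected B-score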
* marks the source's active call; other numbers are inactive results; nt = no result given.

SMILES | CYP2C19 activ | CYP2C19 inhib | CYP2C9 activ | PTK2B oligo ant | CYP2C9 inh | Cav32 inh
Cc1ccc(-n2nnnc2-c2cnc(N3CCCC3)nc2C(F)(F)F)cc1 | 0.1 | 87* | 0.2 | -1.4 | 76* | -4.5*
COc1ccc(CCNC2CC(=O)N(CCc3ccc(OC)c(OC)c3)C2=O)cc1 (centres undefined) | 0.8 | 21 | 1 | 0.26 | 4 | -2.4
C=CCn1c(C)cc(C(=O)CSc2nc3ccccc3[nH]2)c1C | 0.4 | 62* | 0.3 | 3.1 | 68* | -2.4
CCOC(=O)c1ccc(NC(=O)CN2C(=O)CSC2=O)cc1 | 0.7 | 32 | 1 | 0.11 | 5 | 0.12
CCn1c(=O)c2c3c(sc2n2c(=S)[nH]nc12)CCC3 | 0.2 | 80* | 0 | 1.8 | 97* | 3.6*
O=C1c2[nH]nc(-c3ccccc3O)c2C(c2cccc(Cl)c2)N1CC1CCCO1 (centres undefined) | 0.3 | 70* | 0.1 | -2.7 | 88* | nt
CC1(C)S/C(=N/N=C/c2cccs2)NC1=O | 1 | -5 | 0.6 | 0.33 | 44 | -0.18
CCn1c2ccccc2c2cc(C3C(C#N)=C(C)NC(C)=C3C#N)ccc21 | 0 | 100* | 0 | 0.44 | 95* | -0.042
Cc1ccc(S(=O)(=O)NC(=O)c2ccc(-c3ccc(C)c4ccccc34)o2)cc1 | nt | nt | nt | nt | nt | -1.2
COc1cccc(OCCCN2CCN(S(=O)(=O)c3ccc(NC(C)=O)cc3)CC2)c1 | 0.1 | 86* | 0.2 | 0.72 | 80* | -0.16
O=C(c1ccc(Cl)cc1)C(Cn1cncn1)C(Sc1ccccc1)c1ccccc1 (centres undefined) | 0 | 98* | 0 | -2.1 | 100* | -1.8
O=C(COC(=O)c1cccnc1SCC(=O)NCc1ccccc1)NCc1ccccc1 | 0.3 | 68* | 0.6 | -0.61 | 39 | 0.15
CCn1c(C(C)NC(=O)c2cccs2)nc2ccccc21 (centres undefined) | 0.7 | 33 | 0.5 | nt | 52* | nt
COc1ccc(Cn2c(CCC(=O)Nc3ccc(C)c(C)c3)nc3cccnc32)cc1 | 0.4 | 64* | 0 | -1.1 | 98* | -3.5*
Cc1cc(C)c(S(C)(=O)=O)c(Oc2ccccc2C)n1 | 0.8 | 22 | 0.9 | -0.13 | 8 | 0.45
O=c1c2ccccc2c(C=NCCc2ccccc2)c(O)n1Cc1ccccc1 | 0.5 | 48 | 0.2 | -0.81 | 77* | -3.9*
O=C(NCC1CC1)c1cc(-c2ccccc2)nn1CC1CC(c2cccnc2)=NO1 (centres undefined) | nt | nt | nt | nt | nt | 0.82
COC(=O)c1ccccc1NC(=S)NC(=O)c1cccc2ccccc12 | 0.8 | 16 | 1.2 | 0.63 | -18 | -0.00033
CCOc1cc(S(=O)(=O)N2CCCCC2)ccc1Cl | 0.3 | 71* | 2.5* | -2 | -148 | nt
COc1ccc(N2CCN(C(=O)CSc3nnc(-c4cccnc4)n3-c3ccccc3)CC2)cc1 | 0.8 | 19 | 0.9 | 0 | 8 | 2.5
COc1ccc(F)cc1S(=O)(=O)N1CCCN(S(=O)(=O)c2cc(F)ccc2OC)CC1 | 0 | 99* | 1.3 | -1.4 | -34 | -2.7
Cc1cc(-c2cc(C(=O)Nc3ccccc3)on2)nc(NC2CCCC2)n1 | nt | nt | nt | nt | nt | -1.6
C=Cc1c(C)c2cc3[nH]c(cc4nc(cc5nc(cc1[nH]2)C(C)=C5CCC(=O)O)C(CCC(=O)O)=C4C)c(C)c3C=C | nt | nt | nt | nt | nt | 0.58
O=C(O)c1cnc(-c2ccccc2)nc1Sc1ccc(Cl)cc1 | 1 | 4 | 0.4 | -1 | 61* | -3.3
Cc1cccc(NC(=S)NNC(=O)CCn2cc(C)cn2)c1 | 0.7 | 29 | 0.8 | 2.2 | 21 | 0.25
SMILES | CYP2C19 activ | CYP2C19 inhib | CYP2C9 activ | PTK2B oligo ant | CYP2C9 inh | Cav32 inh
O=C(c1ccco1)N1CCN(C/C=C/c2ccccc2)CC1 | 0.9 | 13 | 1 | 0.63 | 3 | -0.47
CN(C)S(=O)(=O)N(CC(=O)Nc1ccccc1C(F)(F)F)c1ccccc1 | 0.1 | 88* | 0.7 | nt | 33 | -0.69
O=C(Oc1ccccc1)c1ccc(-n2cnnn2)cc1 | 0.3 | 69* | 0.8 | 0.77 | 22 | 0.76
O=C(CSc1nnnn1-c1cccc2c1CCCC2)N1CCOCC1 | 0.8 | 20 | 2.2* | 0.56 | -119 | -0.7
CC1CCN(c2ccc3c(c2)S(=O)(=O)c2ccccc2C3=O)CC1 | nt | nt | nt | nt | nt | -2.2
Cc1ccc(-c2noc(C3CCCN(C(=O)c4ccccc4)C3)n2)o1 (centres undefined) | 0.9 | 13 | 0.8 | -0.21 | 24 | 0.5
CCN1CCN(CCC(=O)Nc2ccccc2OC)CC1 | 1.1 | -8 | 1.1 | -0.26 | -6 | 0.96
O=C(NCc1cccc(Cl)c1)c1cccnc1 | 0.8 | 24 | 0.8 | 0.74 | 17 | 0.0075
CCOC(=O)C(C)Sc1nc(C2CC2)cc(C(F)(F)F)c1C#N (centres undefined) | 0.7 | 27 | 0.8 | -0.49 | 25 | -2.8
CCCCC(CC)CNC(=O)c1ccc2c(c1)OCO2 (centres undefined) | 0.7 | 27 | 0.5 | -1.1 | 48 | -3.5
CCOC(=O)N1CCN(S(=O)(=O)c2ccc(OCC)c(C)c2)CC1 | 0 | 96* | 1.7 | -0.37 | -66 | nt
CCCCOc1ccccc1NC(=O)CC1SC(=NCC)N(CC)C1=O (centres undefined) | 0.3 | 69* | 1.1 | -0.68 | -14 | -3.6
CCCN(N=Nc1cccc([N+](=O)[O-])c1)c1cccc([N+](=O)[O-])c1 | 0.9 | 11 | 0.3 | -0.59 | 74* | -4.2*
Clc1cc(Cl)c(OCc2nc(-c3ccccn3)no2)cc1Cl | 0.9 | 8 | 0.9 | -0.39 | 7 | -0.014
O=C(NCc1ccc2c(c1)OCO2)c1cccc([N+](=O)[O-])c1 | 0.1 | 89* | 0.8 | 2 | 25 | 0.34
O=C(CSc1ncn[nH]1)NCCCc1ccccc1 | 0.4 | 57* | 1 | 1.2 | 5 | 0.39
O=[N+]([O-])c1ccc(NCCCNS(=O)(=O)c2ccc(Cl)cc2)c(Cl)c1 | 0.3 | 72* | 0.5 | nt | 49 | nt
COc1ccc(-n2c(Cc3cccn3C)nnc2SCC(=O)Nc2cccc(C)c2C)cc1 | 0.8 | 18 | 0.7 | nt | 27 | -4*
COc1cccc(N(C(=O)CNC(=O)c2ccco2)C(C(=O)NC2CCCCC2)c2ccncc2)c1 (centres undefined) | 0.4 | 57* | 0.2 | 0.05 | 76* | 0.61
